The campaign covered roughly 190,000 compounds. About 1,300 (0.68%) were called active. The list comes from a sample in which actives are over-represented; it also holds similar structures and randomly drawn compounds. A number with no mark means an inactive call. Cut-off read from the data, not from the text of the source: active = inhibition above about 50%; inactive = the rest.
These compounds were tested against Mannose-6-phosphate isomerase (Homo sapiens) (UniProt P34949) (assay: human PMI inhibitors, high substrate, primary screen, biochemical, fluorescence intensity, high mannose 6-phosphate (AID 1220)). Details: recombinant PMI enzyme, coupled fluorescence intensity; at 20 µM; stronger effect = higher value.
Sequence of Mannose-6-phosphate isomerase (Homo sapiens) (P34949 whole entry, looked up): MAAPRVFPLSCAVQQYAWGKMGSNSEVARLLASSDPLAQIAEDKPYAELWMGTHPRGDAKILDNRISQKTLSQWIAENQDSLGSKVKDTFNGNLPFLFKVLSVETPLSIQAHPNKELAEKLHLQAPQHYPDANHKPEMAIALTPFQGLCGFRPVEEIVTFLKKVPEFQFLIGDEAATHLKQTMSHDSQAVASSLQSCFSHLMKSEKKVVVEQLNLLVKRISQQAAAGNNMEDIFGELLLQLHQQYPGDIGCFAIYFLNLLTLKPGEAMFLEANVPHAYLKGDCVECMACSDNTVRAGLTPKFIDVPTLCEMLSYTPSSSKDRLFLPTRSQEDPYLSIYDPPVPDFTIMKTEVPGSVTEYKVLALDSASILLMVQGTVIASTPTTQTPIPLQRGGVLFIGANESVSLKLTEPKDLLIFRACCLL
For `COc1cc(NC(=O)CSc2nc3ccccc3c(=O)n2C)ccc1NC(=O)c1ccco1`, the inhibition was 22.5%. In the case of `Oc1ccc2ccccc2c1Br`, the inhibition is reported as 52.5% (active). In the case of `CCOc1cc(/C=C2\C(=O)N(c3ccc(C(N)=O)cc3)N=C2C)ccc1OC(=O)c1cccs1`, the inhibition is reported as 61.4% (active). `O=C(Nc1cccc2c1CCCC2)c1ccncc1` was tested, and the inhibition was -4%. `Cc1ccccc1Nc1nnc(SCC(=O)NC(=O)Nc2ccc3c(c2)OCCO3)s1` was tested, and the inhibition was 3.7%. For `O=C(O)/C=C/C(=O)Nc1ccc2nccnc2c1`, the inhibition was 56.2% (active). Work on `NC(=O)c1ccccc1NC(=O)Nc1cccc2ccccc12` yielded an inhibition of 19%. `O=c1cc(CN2CCN(c3ccccn3)CC2)nc2sccn12` showed an inhibition of 9.8%. In the case of `C#CCOCCOCCOCCNc1nc(N2CCN(C(=O)[C@H]([C@@H](C)CC)n3cc(CCCCN)nn3)CC2)nc(N2CCN(C(=O)[C@H](C)n3cc(CCC(=O)O)nn3)CC2)n1`, the inhibition is reported as -27.7%. Work on `O=C(C1CCN(c2nc3nonc3nc2N2CCCCC2)CC1)N1CCOCC1` yielded an inhibition of 14.3%. `Cc1nnc(SCc2ccc(F)cc2)n1NC/C=C/c1ccccc1` was tested, and the inhibition was 9.2%. `CCCCn1c(NC(=O)CC)c(C#N)c2nc3ccccc3nc21` was tested, and the inhibition was 13%. With `CCOC(=O)C1CCN(C(=O)c2ccc3c(c2)OCO3)CC1` the inhibition was 11.2%. Work on `O=C(O)C1CCC(=O)N1Cc1ccc(F)cc1` (stereo unspecified) yielded an inhibition of -3.6%. With `COc1cc(C(=O)Oc2c(CN3CCOCC3)cc(Cl)c3cccnc23)cc(OC)c1OC` the inhibition was 35.9%. For `COc1cccc(OC)c1C(=O)Oc1ccc2c(c1)O/C(=C\c1ccncc1)C2=O`, the inhibition was 7.7%. `Cc1ccc2c(c1)nnn2C1CCN(S(=O)(=O)c2ccc(C(=O)N3CC(C)CC(C)C3)cc2)CC1` (stereo unspecified) was tested, and the inhibition was 10.4%. `COc1cc2cc(C(N)=O)c(N)nc2cc1OC` showed an inhibition of -0.4%. For `COc1ccc(C(=O)Oc2cccc3cccnc23)cc1[N+](=O)[O-]`, the inhibition was 51.9% (active). With `CCOc1ccc(NC(=S)N(CCN2CCOCC2)Cc2cc3cc4c(cc3[nH]c2=O)OCO4)cc1` the inhibition was 61.3% (active). With `Cc1cc(C)nc(-n2nc(C)cc2NC(=O)CN2CCCC(C)C2)n1` (stereo unspecified) the inhibition was 4.4%. `CCn1cc(C(=O)N2CCc3ccccc32)c(=O)c2cc(S(=O)(=O)N3CCCCCC3)ccc21` was tested, and the inhibition was 5.7%. `COc1ccc(-c2nc(N3CCCC3)[nH]c(=O)c2C#N)cc1` gave an inhibition of -5.5%. With `NC(=O)CSc1nc2ccccc2nc1SCC(N)=O` the inhibition was -6.6%. For `Cc1cccc(C)c1N=Cc1c(C(F)(F)F)[nH][nH]c1=O`, the inhibition was 0.2%. In the case of `Cc1ccc(C(=O)NNC(=O)C2CCN(c3nc(C)cc(C)n3)CC2)cc1`, the inhibition is reported as -8.6%.
